# In all, about 220,000 compounds went through this assay and about 2,300 (1%) were called active. Roughly 6% stayed inconclusive and do not appear here. Calls follow the shape of the dose curve; as a rule, active = well fitted inhibition curve with a large enough effect; inconclusive = small, poorly fitted or top-dose-only effect, or effect the other way; inactive = no such curve, though single readings can be large or run the other way. The entries come from a sample that favours actives as a whole.
# Molecular target: Neuropeptide S receptor (Homo sapiens) (UniProt Q6W5P4)
# Sequence (Q6W5P4 whole entry, looked up): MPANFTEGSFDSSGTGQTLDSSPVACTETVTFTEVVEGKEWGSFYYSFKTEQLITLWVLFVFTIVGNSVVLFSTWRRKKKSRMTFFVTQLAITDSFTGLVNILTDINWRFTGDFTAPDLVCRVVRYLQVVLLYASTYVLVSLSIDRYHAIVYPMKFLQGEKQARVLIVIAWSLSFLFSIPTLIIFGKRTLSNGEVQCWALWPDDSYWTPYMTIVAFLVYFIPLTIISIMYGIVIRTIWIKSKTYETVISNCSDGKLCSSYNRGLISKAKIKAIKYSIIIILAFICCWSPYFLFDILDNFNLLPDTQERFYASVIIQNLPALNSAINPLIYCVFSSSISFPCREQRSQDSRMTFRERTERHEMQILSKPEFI
# Assay: qHTS Assay for Antagonists of the Neuropeptide S Receptor: cAMP Signal Transduction; also: nearly all actives have a fitted effect of over 50% in size
# Details: CHO-NPSR cells, cAMP TR-FRET, antagonist mode; series mostly up to 38.3 µM; activity change, negative = inhibition: at the top concentration
# % is scaled to controls: 0 for no effect and ±100 for the full control effect; potency is read from the fitted curve at half-maximal effect.
Compound,"activity change, negative = inhibition",Potency
O=C(Nc1cccc(Cl)c1)c1cc([N+](=O)[O-])ccc1N1CCN(CCO)CC1,–,10 µM (active)
O=C(/C(=C/c1cccc(Cl)c1)c1nc2ccccc2[nH]1)c1ccccc1,–,10 µM (active)
COc1cccc(OC)c1CN(C)C(=O)c1cnccc1C(F)(F)F,-16.3% (inactive),–
CCOC(=O)CN(Cc1ccc(OC)c(OC)c1)S(=O)(=O)c1ccc(OC)cc1,-11.5% [at 46.1 µM] (inactive),–
Nc1nc(SC23CC4CC(CC(C4)C2)C3)ns1,7.63% (inactive),–
Cc1ccc(-c2csc(NC(=O)c3cccs3)n2)cc1,-24.1% [at 46.1 µM] (inactive),–
CN(c1ccccc1)S(=O)(=O)c1ccc(Cl)c(C(=O)OCC(=O)NCc2ccco2)c1,-0.308% (inactive),–
COc1ccc(NC(=O)CCN2C(=O)/C(=C/c3ccc4c(c3)OCO4)SC2=S)cc1,3.47% (inactive),–
COc1ccc(/C(O)=C2/C(=O)C(=O)N(c3nc(C)c(C)s3)C2c2ccco2)cc1 (stereo not given),–,10 µM (active)
Cn1cc(S(=O)(=O)NC(c2ccccc2)c2ccccc2)c(=O)n(C)c1=O,11.3% (inactive),–
COCCn1c(CN(Cc2ccccc2)Cc2ccccc2)nc2c1c(=O)n(C)c(=O)n2C,-20.7% [at 46.1 µM] (inactive),–
CC(=O)c1c(C)[nH]c(=S)c(C#N)c1-c1ccc(F)cc1,-16.5% (inactive),–
C/C=C(\C)C(=O)N1CC2(CC(c3cccc(NC(=O)CCCCC)c3)=NO2)C[C@@H]1C(N)=O (stereo not given in full),15.3% (inactive),–
Cc1cccc(NC(=O)c2cc([N+](=O)[O-])ccc2N2CCN(C)CC2)c1,-44.1% (inactive),–
CC1CCCCC1NC(=O)/C(C#N)=C/C=C/c1ccccc1[N+](=O)[O-] (stereo not given),–,10 µM (active)
Cc1oc(C(N)=O)cc1COc1ccc(C(N)=O)cc1,11.4% (inactive),–
COc1cc(/C=C2/C(=O)NN(c3ccc(F)cc3)C2=O)cc([N+](=O)[O-])c1O,-10.9% (inactive),–
COc1ccc(C(=O)N/N=C2\CCS(=O)(=O)c3ccc(F)cc32)cc1OC,-2.66% (inactive),–
CC(OC(=O)c1ccc(NS(=O)(=O)c2ccc3[nH]c(=O)[nH]c3c2)cc1)C(=O)Nc1cccc(Cl)c1Cl (stereo not given),-9.26% (inactive),–
Cn1c(S(=O)(=O)O)nc2ccccc21,22.2% (inactive),–
CC1=NNC(=O)C1CCC(=O)N/N=C(\C)c1ccc(Cl)cc1 (stereo not given),-8.4% (inactive),–
Cc1ccc(-c2c[n+](CC(=O)Nc3ccccc3)c3n2CCC3)cc1,-1.52% (inactive),–
Cn1nnc(NC(=S)NC(=O)c2ccccc2)n1,20.6% (inactive),–
S=c1[nH]c2ccccc2c2ccccc12,-17.7% (inactive),–

Compound,"activity change, negative = inhibition",Potency
COc1ccc(/C(O)=C2\C(=O)C(=O)N(Cc3ccco3)C2c2ccc(OC)cc2OC)cc1 (stereo not given),-2.14% [at 46.1 µM] (inactive),–
N#C/C(=C1\CCCN1)c1nc(-c2ccccc2)cs1,-23.6% [at 46.1 µM] (inactive),–
O=C(NC(Nc1nc2ccc([N+](=O)[O-])cc2s1)(C(F)(F)F)C(F)(F)F)c1ccccc1,–,3.98 µM (active)
O=c1c2cc(-c3ccccc3)sc2nc2n1N=C(c1cccs1)CS2,12.2% (inactive),–
Cc1ccc(NNC(=O)c2cccs2)cc1Cl,24% (inactive),–
Cc1cccn2c(=O)c(/C=C3\SC(=S)N(CC(C)C)C3=O)c(NCCCOC(C)C)nc12,-1.16% [at 46.1 µM] (inactive),–
COc1ccccc1N(C)S(=O)(=O)c1ccc(C(=O)NC2CCCCCC2)cc1,-52.7% (inactive),–
O=S(=O)(c1ccc(F)cc1)N1CC=C(c2ccccc2)CC1,-0.503% [at 7.67 µM] (inactive),–
Cc1ccc2nc(-c3cccc(Br)c3)cc(C(=O)Nn3cnnc3)c2c1,-9.85% (inactive),–
CC(C)Cn1c(CN(Cc2ccccc2)Cc2ccccc2)nc2c1c(=O)n(C)c(=O)n2C,–,12.6 µM (active)
O=C(O)CCC(=O)Nc1nc2ccc([N+](=O)[O-])cc2s1,36.1% (inactive),–
O=C(O)CC12CC3CC(C1)CC(n1ncc(NCc4ccc(F)cc4)c(Cl)c1=O)(C3)C2,-4.32% (inactive),–
Cc1ccccc1OCC(=O)Nc1ccc(N2CCN(C(=O)C(C)C)CC2)c(Cl)c1,–,12.6 µM (active)
CC[C@@H](C)[C@@H](C(=O)N1CCN(C(=O)OC(C)(C)C)CC1)n1cc(CCC(=O)O)nn1,25.2% (inactive),–
Cn1c(C(=O)O)ccc1S(=O)(=O)N(Cc1ccccc1)Cc1ccccc1,35.6% (inactive),–
Cc1ccc(CSc2nnc(-c3cnccn3)n2C)cc1,25.9% (inactive),–
O=C(/C=C/c1ccccc1[N+](=O)[O-])OC1CCCCC1=O (stereo not given),1.58% (inactive),–
O=c1ccnc(Nc2ccc(Cl)cc2)[nH]1,1.3% [at 7.67 µM] (inactive),–
C=CCn1c(N)c(C(=O)OCC(C)C)c2nc3ccccc3nc21,-1.13% [at 46.1 µM] (inactive),–
Cc1cc(-c2nc(C)c(-c3nnc(SCC(=O)Nc4ccccc4)n3C)s2)no1,5.55% (inactive),–
O=C(Nc1ccc(S(=O)(=O)Nc2nccs2)cc1)c1cccc(S(=O)(=O)N2CCOCC2)c1,3.35% (inactive),–
Cc1cccc2cc(CN(Cc3nnnn3Cc3ccccc3)C3CCCC3)c(=O)[nH]c12,-29.8% [at 46.1 µM] (inactive),–
Cc1cc(C)c(C#N)c(SCc2[nH]nc3c2C(c2ccccc2)C(C#N)=C(N)O3)n1 (stereo not given),-18.8% [at 46.1 µM] (inactive),–
N#C/C(=C\N1CCOCC1)S(=O)(=O)c1ccc(Cl)cc1,14.9% (inactive),–

Compound,"activity change, negative = inhibition",Potency
Cc1ccc(/C=N/NC(=O)CSc2ccccn2)o1,-14.8% (inactive),–
CCC(C)N1C(=S)SC(C)(C)C1N(O)C(=O)NC1CCCCC1 (stereo not given),-8.21% (inactive),–
Nc1ccccc1Sc1cc(Cl)nnc1Cl,-25.8% (inactive),–
C/C(=N\OCC(=O)O)c1ccc(Cl)cc1,9.86% [at 7.67 µM] (inactive),–
Cc1cccc(-[n+]2c(-c3cccc(Br)c3)[nH]c3nc4ccccc4nc32)c1,–,10 µM (active)
Cc1cccn2c(CNCC(C)Oc3cccnc3)c(C(=O)N3CCOCC3)nc12 (stereo not given),15.1% (inactive),–
COc1cc(NC(=O)COc2ccccc2Cl)ccc1NC(=O)C(C)C,2.21% (inactive),–
CCc1nnc(NS(=O)(=O)c2ccc(NC(=S)NC(=O)c3cccs3)cc2)s1,27.6% (inactive),–
CCN1CCN(c2ccc([N+](=O)[O-])cc2C(=O)c2ccc(Cl)cc2)CC1,-24.6% [at 46.1 µM] (inactive),–
N/C(=N\OC(=O)CCn1cccc(C(F)(F)F)c1=O)c1ccc(OC(F)(F)F)cc1,-8.1% (inactive),–
CCCc1ccc(OCc2ccc(C(=O)N/N=C/c3cccc([N+](=O)[O-])c3)o2)c(OC)c1,–,10 µM (active)
O=C(Nc1nc2ccc([N+](=O)[O-])cc2s1)c1ccncc1,-23.6% (inactive),–
Cc1ccccc1Nc1scc(-c2ccc(Br)cc2)[n+]1-c1ccccc1C,–,10 µM (active)
COCCN(CCOC)C(=S)Nc1ccccc1Cl,8.02% (inactive),–
O=C(NNC(=S)NC1CC2CCC1C2)c1ccc(Cl)cc1 (stereo not given),-26.4% (inactive),–
CSc1c(SCc2ccccc2)cnn(Cc2ccccc2)c1=O,–,10 µM (active)
COc1cc(/C=N/O)ccc1OCc1ccc([N+](=O)[O-])cc1,-0.175% (inactive),–
Nc1nc(NC(=O)/C=C/c2ccc(F)cc2)nn1-c1ccccc1,2.5% (inactive),–
O=C(Nc1ccc(Sc2ccc(Br)cc2)cc1)c1ccco1,-22.6% [at 46.1 µM] (inactive),–
N#CC1=C(SCc2ccc(C#N)cc2)N=C(N)C(c2nc(-c3ccccc3)cs2)C12CCCCC2 (stereo not given),–,3.98 µM (active)
COc1ccc(C(=O)Cc2cnn(-c3ccccc3)c2)c(O)c1,-8.11% [at 46.1 µM] (inactive),–
Cc1ccc2cc(/C=N/Nc3ccc(C(=O)O)cc3)c(Cl)nc2c1,-22.4% (inactive),–

# Source: PubChem BioAssay AID1461 (National Center for Advancing Translational Sciences (NCATS), 2008)
